Results published in PubChem BioAssay (EPA / NIEHS).
Records with an inconclusive call do not appear. Calls of active or inactive are those of the source. Rule for the calls: active = hit-call score of the fitted dose curve at least 0.9, where 1 is the maximum; inconclusive = response in the unintended direction; inactive = score below 0.9.

These compounds were tested against Cellular tumor antigen p53 (Homo sapiens) (UniProt P04637) (assay: TOX21_p53_BLA_p5_ratio: Tox21 HCT-116 p53 Agonism Beta-lactamase Assay, Ratio, Phase 5 (AID 2283599)).
Text: TOX21_p53_BLA_p5 is a cell-based, single-readout assay that uses HCT116, a human intestinal cell line, […] in a 1536-well plate.TOX21_p53_BLA_p5_ratio is an assay readout measuring reporter gene via receptor activity and designed using inducible reporter (beta lactamase induction) detected with GAL4 b-lactamase reporter gene. The signal is derived from the ratio of cleaved (ch2) to uncleaved (ch1) reporter gene substrate used as the measure of target activity.Data from the assay component TOX21_p53_BLA_p5_ratio was analyzed into 1 assay endpoint. This assay endpoint, TOX21_p53_BLA_p5_ratio, was analyzed in the positive analysis fitting direction relative to DMSO as the negative control and baseline of activity. Using a type of inducible reporter, gain-of-signal activity can be used to understand changes in the reporter gene as they relate to the gene TP53. Furthermore, this assay endpoint can be referred to as a primary readout, because this assay has produced multiple assay endpoints and this ratio serves a reporter gene function to understand target activity. To generalize the intended target to other relatable targets, this assay endpoint is annotated to the DNA binding intended target family, where the subfamily is tumor suppressor.
Thawing Method: Place 14 mL of pre-warmed thaw medium into a 15 mL of conical tub. Remove the vial of cells to be thawed from liquid nitrogen and thaw rapidly by placing at 37C in a water bath with gentle agitation for 1-2 minutes. Decontaminate the vial by wiping with 70% ethanol before opening in a biological safety cabinet. Transfer the vial contents drop-wise into 14 mL of thaw medium in a sterile 15-mL conical tub. Centrifuge cells at 900 rpm for 4 minutes and resuspend in thaw medium. Transfer contents to the T75 tissue culture flask containing Thaw Medium and place flask in a humidified 37C/5% CO2 incubator. Switch to growth medium at first passage.Propagation Method: Aspirate medium, rinse once in DPBS, add 0.25% Trypsin/EDTA and swirl to coat the cell evenly. Add an equal volume of Growth Medium to inactivate Trypsin after 2-3 minutes incubation at 37C. Centrifuge cells at 900 rpm for 4 minutes and resuspend in growth medium. Cell should be passage or fed at least twice a week.Assay Protocol: Harvest cells from culture in growth medium and resuspend in assay medium. 2.2 Dispense 4000 cells/5 uL/well into 1536-well black/clear bottom plates using a Multidrop dispenser. After the cells were incubated at 37C for 5 hours, 23 nL of compounds dissolved in DMSO were transferred to the assay plate by a PinTool resulting in a 217-fold dilution. Incubate the plates for 16 hours at 37C, 5% CO2. Add 1 uL of 6X LiveBLAzer FRET B/G (CCF4-AM) Substrate Mixture to each well using a BioRAPTR dispenser and incubate the plates at room temperature for 2 hours. Measure fluorescence intensity at 460 and 530 nm emission and 405 nm excitation by an Envision detector. Data is expressed as the ratio of 460nm/530nm emissions. Add 4 uL of Cell-titer Glo to each well using BioRAPTR and incubate the plates at room temperature for 2 hours. Measure fluorescence intensity by a VewLux plate reader.

Cellular tumor antigen p53 (Homo sapiens), sequence (P04637 whole entry, looked up, the tested form may be a part): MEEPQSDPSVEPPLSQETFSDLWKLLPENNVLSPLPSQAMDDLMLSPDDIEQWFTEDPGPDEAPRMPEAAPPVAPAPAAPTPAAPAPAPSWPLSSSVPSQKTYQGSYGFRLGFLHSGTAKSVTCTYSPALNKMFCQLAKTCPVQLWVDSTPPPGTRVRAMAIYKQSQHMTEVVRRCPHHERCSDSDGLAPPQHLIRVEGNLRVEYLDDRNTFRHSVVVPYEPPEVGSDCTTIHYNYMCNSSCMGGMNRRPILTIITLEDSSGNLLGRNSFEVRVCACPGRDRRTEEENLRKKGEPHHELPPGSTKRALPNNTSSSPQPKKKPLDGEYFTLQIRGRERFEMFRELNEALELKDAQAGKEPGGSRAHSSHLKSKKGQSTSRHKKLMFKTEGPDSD

Row | Structure (SMILES) | outcome | AC50
1 | O=C(NNCS(=O)(=O)O)c1ccncc1 | inactive | 
2 | CC(C)N(C)C | inactive | 
3 | O=C(CCN1CCC(c2ccccc2)C1)c1ccc2c(c1)OCCO2 (stereo not given) |  | 41.1 µM (active)
4 | CO[C@@]1(NC(=O)CSC[C@@H](N)C(=O)O)C(=O)N2C(C(=O)O)=C(CSc3nnnn3C)CS[C@@H]21 | inactive | 
5 | CN1CCN(c2c(F)cc3c(=O)c(C(=O)O)cn4c3c2OCN4C)CC1 | inactive | 
6 | CC1(C)CO[C@@H](CC(=O)O)CN1 | inactive | 
7 | CC(=O)OCC(=O)[C@@]1(O)CC[C@H]2[C@@H]3C[C@H](C)C4=CC(=O)C=C[C@]4(C)[C@H]3[C@@H](O)C[C@@]21C | inactive | 
8 | N[C@H](C(=O)O)[C@@H](O)c1ccc(O)c(O)c1 | inactive | 
9 | CC(=O)N[C@@H](CC(=O)N[C@@H](CCC(=O)O)C(=O)O)C(=O)O | inactive | 
10 | CCOC(=O)C1=C[C@]2(CC)CCCN3CCc4c(n1c1ccccc41)[C@@H]32 | inactive | 
11 | NC(=O)[C@@H]1C[C@]2(NC(=O)NC2=O)c2cc(F)ccc2O1 | inactive | 
12 | O=C1CC[C@H](C(=O)N2CCCCC2)N1 | inactive | 
13 | O=C(O)CNC(=O)c1ccc(CO)o1 | inactive | 
14 | S=C=Nc1ccc(N=C=S)cc1 | inactive | 
15 | Cc1ccccc1C(=O)Nc1ccc(C(=O)N2CCCC(O)c3cc(Cl)ccc32)c(C)c1 (stereo not given) | inactive | 
16 | N[C@@H](C(=O)N[C@@H]1C(=O)N2C(C(=O)O)=C(Cl)CC[C@H]12)c1ccccc1 | inactive | 
17 | CN1CCN(c2c(F)cc3c(=O)c(C(=O)O)cn4c3c2SCC4)CC1 | inactive | 
18 | NS(=O)(=O)c1cc(-c2nn[nH]n2)c(NCc2cccs2)cc1Cl | inactive | 
19 | CC1CCCC(C)N1NC(=O)c1ccc(Cl)c(S(N)(=O)=O)c1 (stereo not given) | inactive | 
20 | CC1(C)Cc2cccc(N)c2O1 | inactive | 

Row | Structure (SMILES) | outcome | AC50
21 | N[C@@H](CSCCCO)C(=O)O | inactive | 
22 | Cc1ccc(Cl)c(N)c1Cl | inactive | 
23 | CC(=O)c1ccc(C(C)=O)cc1 | inactive | 
24 | C=CC[N+]1([C@H]2C[C@H]3[C@@H]4CC[C@H]5C[C@H](O)[C@@H](N6CCOCC6)C[C@]5(C)[C@H]4CC[C@]3(C)[C@H]2OC(C)=O)CCCC1 | inactive | 
25 | CCCCCCCCCCCC[N+](C)(C)CCCS(=O)(=O)[O-] | inactive | 
26 | COc1ccc(Nc2ccc(OC)cc2)cc1 | inactive | 
27 | CC(=O)Nc1ccc(S(=O)(=O)Nc2cc(C)on2)cc1 | inactive | 
28 | CC(Oc1ccccc1)C(=O)N[C@@H]1C(=O)N2[C@@H]1SC(C)(C)[C@@H]2C(=O)O (stereo not given in full) | inactive | 
29 | Nc1ccccc1S(=O)(=O)O | inactive | 
30 | CCC=O | inactive | 
31 | Nc1nc(NC2CC2)c2ncn([C@H]3C=C[C@@H](CO)C3)c2n1 | inactive | 
32 | O=C1CCCc2ccccc21 | inactive | 
33 | CC(=NCc1ccccc1)c1ccccc1O | inactive | 
34 | NC(=O)CC[C@@H]1NC(=O)[C@H](Cc2ccccc2)NC(=O)[C@H](Cc2ccc(O)cc2)NC(=O)[C@@H](N)CSSC[C@@H](C(=O)N2CCC[C@H]2C(=O)N[C@@H](CCCN=C(N)N)C(=O)NCC(N)=O)NC(=O)[C@H](CC(N)=O)NC1=O | inactive | 
35 | CN1c2c(nc(N)[nH]c2=O)NCC1CNc1ccc(C(=O)NC(CCC(=O)O)C(=O)O)cc1 (stereo not given) | inactive | 
36 | CN1C[C@H]2c3ccccc3Oc3ccc(Cl)cc3[C@@H]2C1 | inactive | 
37 | NC(CO)C(=O)NNCc1ccc(O)c(O)c1O (stereo not given) | inactive | 
38 | CCCN(CC)C(CC)C(=O)Nc1c(C)cccc1C (stereo not given) | inactive | 
39 | CCOC(=O)[C@H](CCc1ccccc1)N[C@@H](C)C(=O)N1CC2(C[C@H]1C(=O)O)SCCS2 | inactive | 
40 | CCc1c(C)[nH]c2c1C(=O)C(CN1CCOCC1)CC2 (stereo not given) | inactive | 
